The values that follow come from PubChem BioAssay.

Active and inactive are the calls of the source.

The nature of this assay: optical density shifts of acrAB sulA E. coli – strain DRC41, OD650, 48 h, E. coli filamentation inducer project, primary screen (AID 1152).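 Note: E. coli MC1000 strain DRC41 lacking acrAB efflux pump and sulA.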 The note with it: higher = more signal, called active from +8 up or from −8 down.
Turning to `O=C(CS)NCCCCCNC(=O)[C@@H]1C[C@@H]2C(=O)NCC(=O)N2[C@@H]1c1cccc(OCCO)c1`, the z-score is 3.02 (inactive). On to `O=C(CS)NCCCCCNC(=O)[C@H]1C[C@H]2C(=O)NCC(=O)N2[C@H]1c1cccc(OCCO)c1`, for which the z-score was 1.43 (inactive).

With `CN(C)CCCCNC(=O)[C@@H]1C[C@@H]2C(=O)N[C@@H](CCCCN)C(=O)N2[C@@H]1c1ccc(O)cc1`, the z-score is 0.928 (inactive). The value for `COc1ccc(CCNC(=O)[C@@]2(C)c3ccccc3C(=O)N(c3ccc(C)cn3)[C@H]2c2ccc(CO)cc2)cc1` was -0.246 (inactive); that for `O=C(NCCN1CCOCC1)[C@@H]1c2ccccc2C(=O)N(Cc2cc(C(F)(F)F)cc(C(F)(F)F)c2)[C@H]1c1ccc(CO)cc1` was -0.0112 (inactive).

`O=C(NCc1ccccc1)[C@@H]1c2ccccc2C(=O)N(C2Cc3ccccc3C2)[C@H]1c1ccc(CO)cc1`: the z-score was -1.25 (inactive). Take `COCCOC(=O)N1C(=O)[C@@]2(c3cc(C#CC4(O)CCCCCC4)ccc31)[C@H](C(=O)Nc1nc3ccccc3s1)[C@H]1C(=O)O[C@H](c3ccccc3)[C@H](c3ccccc3)N1[C@@H]2c1ccccc1OCCO`: the z-score was 0.736 (inactive).

As for `CC1CC/C=C\[C@H]2OC34C=CCN(c5ccc6ccccc6c5)C(=O)[C@H]3N(CCO)C(=O)[C@@H]4C2C(=O)O1` (some centres not stated), the z-score was -0.0648 (inactive). `O=C1O[C@@H](c2ccccc2)[C@@H](c2ccccc2)N2[C@@H](c3ccc(OCCO)cc3)[C@]3(C(=O)Nc4ccc(C#CCCO)cc43)[C@@H](C(=O)NC[C@H](O)c3ccccc3)[C@H]12`: the z-score is 0.591 (inactive). The value for `O=C1OCCC/C=C\[C@H]2OC34C=CCN(c5ccc6ccccc6c5)C(=O)[C@H]3N(CCCCCO)C(=O)[C@@H]4C12` (some centres not stated) was -0.829 (inactive); that for `CC(C)CNC(=O)[C@@]1(Cc2ccccc2I)c2ccccc2C(=O)N(Cc2ccccc2C(F)(F)F)[C@H]1c1ccc(CO)cc1` was 0.0655 (inactive).

Take `C#CCOc1ccc(C[C@@H](C(=O)OC)N(CC#C)[C@@H](/C=C/C2CC2)[C@H](O)Cc2ccccc2)cc1`: the z-score is -1.04 (inactive).

In the case of `CCOC(=O)[C@H]1C/C=C/C[C@H](C(=O)OCC)C(=O)O[C@H]2[C@@H](OC)O[C@H](CO)[C@@H](OC(=O)c3ccc(Br)cc3)[C@@H]2OC1=O`, the z-score was -0.365 (inactive). On to `O=C1[C@@]23C=C(Br)[C@H](C[C@@H]2COC3)[C@]12CO2`, for which the z-score is -0.508 (inactive). For `O=C1NC(=O)C2C1C=CC(C(O)c1ccc(-c3ccccc3)s1)N2Nc1ccc(Cl)cc1Cl` (configuration not stated) the value was -2.23 (inactive).

Regarding `C=C(C(=O)CC[C@H](OC(C)=O)c1ccccc1OCCO)C(C)C`, the z-score was 0.0974 (inactive). The value for `O=C1C2C=CC(C(O)COCc3ccccc3)N(Nc3ccc([N+](=O)[O-])cc3)C2C(=O)N1c1ccccc1` (configuration not stated) was 0.383 (inactive); that for `COCC(=C=CC[C@H](O)c1cccc(OCCO)c1)CCO` was 0.223 (inactive); that for `NCCCCCCNC(=O)[C@H]1C[C@H]2C(=O)N[C@@H](Cc3ccccc3)C(=O)N2[C@H]1c1cccc(OCCO)c1` was 0.921 (inactive).

In the case of `CCCCCN1CC=CC23O[C@@H]4C=CCOC(=O)[C@@H]4[C@H]2C(=O)N(C(C)CO)[C@@H]3C1=O` (some centres not stated), the z-score was -0.0744 (inactive). For `CC(c1ccccc1)C(O)C1C=CC2C(=O)N(C)C(=O)C2N1NC(=O)OC(C)(C)C` (configuration not stated) the value was -0.288 (inactive); for `COCCCNC(=O)[C@@H]1c2ccccc2C(=O)N(Cc2ccccc2)[C@H]1c1ccc(CO)cc1`, -0.134 (inactive); for `COCCOC(=O)N1C(=O)[C@@]2(c3cc(C#CCCO)ccc31)[C@H](c1ccc(OCCO)cc1)N1[C@H](c3ccccc3)[C@H](c3ccccc3)OC(=O)[C@H]1[C@@H]2C(N)=O`, 0.391 (inactive).

Consider `COc1ccc(C(=O)Nc2ccc(CN3C(=O)[C@]4(O[C@H](CC(=O)N5CCC[C@H]5CO)[C@@H]([Si](C)(C)c5ccc(OC)cc5)[C@@H]4C)c4ccccc43)cc2)cc1`, for which the z-score was -0.951 (inactive).

Turning to `C=CC[C@]1(C(N)=O)COC(c2ccc(OCCCO)cc2)=N1`, the z-score is 1.3 (inactive). The value for `COC(=O)[C@@]1(Cc2ccccc2)[C@H]2c3cc(C(=O)N(C)C)n(CCc4c[nH]c5ccc(O)cc45)c3C[C@H]2CN1C(=O)c1ccccc1` was 0.263 (inactive); that for `COc1ccc(C#Cc2ccc3c(c2)[C@]2(C(=O)N3)[C@H](c3ccc(O)cc3)N3[C@H](c4ccccc4)[C@H](c4ccccc4)OC(=O)[C@H]3[C@@H]2C(=O)N2CCc3cc(OC)c(OC)cc3C2)cc1` was -0.291 (inactive).
